# Source: the supplement of paper PMC8371130
# Where a name gives a salt, the structure may show the parent alone.
# System: HL-1
# Test: relative cell viability (CellTiter-Glo) vs DMSO control (% of DMSO control); higher = more viable cells
# Summary of the method: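 In 384-well plates, 1000 HL-1 mouse atrial cardiomyocytes per well were plated with compounds at 40, 200, 1000 or 5000 nM in 0.01% DMSO. Hypoxia at 1% O2 for 48 h began one day later and was followed by 24 h of reoxygenation, with parallel plates held in normoxia. CellTiter-Glo luminescence gave cell viability relative to vehicle-treated control cells.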
# [1] = oxygen condition: hypoxia 48 h (1% O2) + reoxygenation 24 h, 40 nM
# [2] = oxygen condition: hypoxia 48 h (1% O2) + reoxygenation 24 h, 200 nM
# [3] = oxygen condition: hypoxia 48 h (1% O2) + reoxygenation 24 h, 1000 nM
# [4] = oxygen condition: hypoxia 48 h (1% O2) + reoxygenation 24 h, 5000 nM
# [5] = oxygen condition: normoxia 72 h, 40 nM
# [6] = oxygen condition: normoxia 72 h, 200 nM
# [7] = oxygen condition: normoxia 72 h, 1000 nM
# [8] = oxygen condition: normoxia 72 h, 5000 nM
SMILES,relative cell viability [1],relative cell viability [2],relative cell viability [3],relative cell viability [4],relative cell viability [5],relative cell viability [6],relative cell viability [7],relative cell viability [8]
Oc1cc(O)c(Cl)cn1 [Gimeracil],99.3,101,100,104,97.8,101,101,105
NC(=O)c1ncn([C@@H]2O[C@H](CO)[C@@H](O)[C@H]2O)n1 [Ribavirin],102,96.2,108,101,100,104,109,107
CN(C)C/C=C/C(=O)Nc1cc2c(Nc3ccc(F)c(Cl)c3)ncnc2cc1O[C@H]1CCOC1 [Afatinib],102,107,85.9,64.7,102,102,72.5,17.6
COC(=O)C1=C(C)NC(C)=C(C(=O)OCCN2CCN(C(c3ccccc3)c3ccccc3)CC2)C1c1cccc([N+](=O)[O-])c1 (stereo not given) [Manidipine],103,103,99.6,105,102,99.2,103,103
Nc1ccn([C@@H]2O[C@H](CO)[C@@H](O)C2(F)F)c(=O)n1 [Gemcitabine HCl],3.53,3.99,3.86,3.72,3.77,4.75,3.77,3.39
COC(=O)C1=C(C#N)NC(C)=C(C(=O)OC(C)C)C1c1cccc([N+](=O)[O-])c1 (stereo not given) [Nilvadipine],107,105,96.3,98.7,98.3,98.1,102,108
C[N+](C)(C)CC(O)CC(=O)[O-] (racemic) [DL-Carnitine hydrochloride],100,95.2,97.2,107,104,102,103,91.5
CCCN(CCC)CCc1cccc2c1CC(=O)N2 [Ropinirole HCl],109,117,106,114,107,104,107,110
Nc1nc2[nH]cnc2c(=S)[nH]1 [Thioguanine],97.1,79.2,65.6,24.5,82.9,75.5,64,22.5
CCN1CC(CCN2CCOCC2)C(c2ccccc2)(c2ccccc2)C1=O (stereo not given) [Doxapram HCl],102,104,100,107,116,103,106,112
CCC[C@@H]1C[C@@H](C(=O)N[C@@H]([C@H]2O[C@H](SC)[C@H](O)[C@@H](O)[C@H]2O)[C@H](C)Cl)N(C)C1 [Clindamycin hydrochloride],98.5,93.8,91.3,102,102,98,100,86.2
Nc1ccn([C@@H]2O[C@H](CO)[C@@H](O)[C@H]2O)c(=O)n1 [Cytidine],101,101,105,106,106,107,101,106
C=CC[N+]1([C@H]2C[C@H]3[C@@H]4CC[C@H]5C[C@H](O)[C@@H](N6CCOCC6)C[C@]5(C)[C@H]4CC[C@]3(C)[C@H]2OC(C)=O)CCCC1 [Rocuronium bromide],104,105,116,110,104,104,104,107
Cn1ccnc1S [Methimazole],102,99.9,105,98.1,107,100,95.4,95.9
CC(C)C[C@H](NC(=O)[C@H](Cc1ccccc1)NC(=O)c1cnccn1)B(O)O [Bortezomib],10.4,10,8.52,4.58,12.9,10.5,6.82,4.44
Nc1ccn([C@@H]2O[C@H](CO)[C@@H](O)[C@@H]2O)c(=O)n1 [Cytarabine],89.2,75.5,44.9,5.82,84.9,64.3,35.7,4.29
COc1ccc(C[C@@H]2c3cc(OC)c(OC)cc3CC[N@+]2(C)CCC(=O)OCCCCCOC(=O)CC[N@@+]2(C)CCc3cc(OC)c(OC)cc3[C@H]2Cc2ccc(OC)c(OC)c2)cc1OC [Cisatracurium besylate],108,100,107,109,105,103,109,128
C[N+](C)(C)CCCCCC[N+](C)(C)C [Hexamethonium bromide],101,99.3,105,113,94.2,96.6,100,103
C[C@H](Cc1cc2c(c(C(N)=O)c1)N(CCCO)CC2)NCCOc1ccccc1OCC(F)(F)F [Silodosin],106,98.3,102,105,102,104,108,104
Cc1ccc(O)c([C@H](CCN(C(C)C)C(C)C)c2ccccc2)c1 [Tolterodine tartrate],108,105,102,109,104,112,107,110

SMILES,relative cell viability [1],relative cell viability [2],relative cell viability [3],relative cell viability [4],relative cell viability [5],relative cell viability [6],relative cell viability [7],relative cell viability [8]
Cc1nc2n(c(=O)c1CCN1CCC(c3noc4cc(F)ccc34)CC1)CCCC2O (stereo not given) [Paliperidone],106,107,106,104,104,109,105,118
Cc1onc(-c2ccccc2)c1-c1ccc(S(N)(=O)=O)cc1 [Bextra],101,97.9,104,107,103,100,95.1,111
CCN(CC)CCOC(=O)C1(C2CCCCC2)CCCCC1 [Dicyclomine HCl],94.1,95.7,97.1,100,92.4,101,97.2,105
C[C@](N)(Cc1ccc(O)c(O)c1)C(=O)O [Methyldopa],105,79.3,104,103,98.8,91.9,102,109
O=C(O)C(=O)O.[NH-][C@@H]1CCCC[C@H]1[NH-].[Pt+2] [Oxaliplatin],99.8,102,109,114,97.4,107,105,122
CS(=O)(=O)OCCCCOS(C)(=O)=O [Busulfan],108,102,103,107,104,103,97.4,120
CCOc1nc2cccc(C(=O)OCc3oc(=O)oc3C)c2n1Cc1ccc(-c2ccccc2-c2noc(=O)[nH]2)cc1 [Azilsartan Medoxomil],101,99.2,116,116,93.4,103,100,114
CCCN[C@H]1CCc2nc(N)sc2C1 [Pramipexole],103,103,101,108,98.2,98.9,107,108
C=CC(=O)Nc1cc(Nc2nccc(-c3cn(C)c4ccccc34)n2)c(OC)cc1N(C)CCN(C)C,97.1,94.4,91.5,104,95.5,93.1,89.4,108
CN1C2CCCC1CC(NC(=O)c1nn(C)c3ccccc13)C2 (stereo not given) [Granisetron HCl],103,102,106,101,101,102,105,102
Cn1nnc2c(C(N)=O)ncn2c1=O [Methazolastone],102,106,111,106,114,106,107,112
CC[C@H]1OC(=O)C[C@@H](O)[C@H](C)[C@@H](O[C@@H]2O[C@H](C)[C@@H](O[C@H]3C[C@@](C)(O)[C@@H](O)[C@H](C)O3)[C@H](N(C)C)[C@H]2O)[C@@H](CC=O)C[C@@H](C)C(=O)/C=C/C(C)=C/[C@@H]1CO[C@@H]1O[C@H](C)[C@@H](O)[C@@H](OC)[C@H]1OC [Tylosin tartrate],102,108,99.4,99,101,92.6,100,91.8
Cc1nc(Nc2ncc(C(=O)Nc3c(C)cccc3Cl)s2)cc(N2CCN(CCO)CC2)n1 [Dasatinib],71.8,87.1,80.2,90.2,85.9,88.5,82.1,89.2
CC(C)NCC(O)COc1ccc(CCOCC2CC2)cc1 (stereo not given) [Betaxolol hydrochloride],107,104,106,79.8,105,106,86.5,69.3
Nc1nc2ccc(OC(F)(F)F)cc2s1 [Riluzole],102,105,108,111,103,104,107,107
CCC(=O)O[C@@H](O[P@](=O)(CCCCc1ccccc1)CC(=O)N1C[C@H](C2CCCCC2)C[C@H]1C(=O)O)C(C)C [Fosinopril sodium],106,99.9,101,108,101,103,106,111
O=C1C(O)=C([C@H]2CC[C@H](c3ccc(Cl)cc3)CC2)C(=O)c2ccccc21 [Atovaquone],98.8,103,113,112,98.2,104,98.5,115
C[C@@H](CN1CC(=O)NC(=O)C1)N1CC(=O)NC(=O)C1 [Dexrazoxane Hydrochloride],98.2,105,104,106,101,96.3,92.8,94.8
C[N+]1(C)CCC(=C(c2ccccc2)c2ccccc2)CC1 [Diphemanil methylsulfate],104,100,104,104,102,104,106,100
COc1nc(C)nc(Cl)c1NC1=NCCN1 [Moxonidine],103,97.1,99.6,112,110,103,107,111
